Source: PubChem BioAssay AID2283131 (EPA ToxCast)
Results filed as inconclusive are left out. Calls of active or inactive are those of the source. How the source made its calls: active means hit-call score of the fitted dose curve at least 0.9, where 1 is the maximum; inconclusive means response in the unintended direction; inactive means score below 0.9.

Biological target: human Bruton's Tyrosine Kinase (BTK), BTK (gene 695) (UniProt Q06187)
Experiment: NVS_ENZ_hBTK: NovaScreen (NVS) Enzymatic Assay for human Bruton's Tyrosine Kinase (BTK)
Method: NVS_ENZ_hBTK is a biochemical, single-readout assay that uses extracted gene-proteins in a cell-free assay. Measurements were taken 1 hour after chemical dosing in a 96-well plate.NVS_ENZ_hBTK is one of one assay component(s) measured or calculated from the NVS_ENZ_hBTK assay. It is designed to make measurements of enzyme activity, a form of enzyme reporter, as detected with fluorescence intensity signals by Fluorescence and electrophoretic mobility shift technology.Data from the assay component NVS_ENZ_hBTK was analyzed into 1 assay endpoint. This assay endpoint, NVS_ENZ_hBTK, was analyzed in the positive analysis fitting direction relative to DMSO as the negative control and baseline of activity. Using a type of enzyme reporter, loss-of-signal activity can be used to understand changes in the enzymatic activity as they relate to the gene BTK. Furthermore, this assay endpoint can be referred to as a primary readout, because this assay has produced multiple assay endpoints where this one serves a enzymatic activity function. To generalize the intended target to other relatable targets, this assay endpoint is annotated to the kinase intended target family, where the subfamily is non-receptor tyrosine kinase. […]

Sequence of human Bruton's Tyrosine Kinase (BTK), BTK (gene 695) (Q06187 whole entry, looked up): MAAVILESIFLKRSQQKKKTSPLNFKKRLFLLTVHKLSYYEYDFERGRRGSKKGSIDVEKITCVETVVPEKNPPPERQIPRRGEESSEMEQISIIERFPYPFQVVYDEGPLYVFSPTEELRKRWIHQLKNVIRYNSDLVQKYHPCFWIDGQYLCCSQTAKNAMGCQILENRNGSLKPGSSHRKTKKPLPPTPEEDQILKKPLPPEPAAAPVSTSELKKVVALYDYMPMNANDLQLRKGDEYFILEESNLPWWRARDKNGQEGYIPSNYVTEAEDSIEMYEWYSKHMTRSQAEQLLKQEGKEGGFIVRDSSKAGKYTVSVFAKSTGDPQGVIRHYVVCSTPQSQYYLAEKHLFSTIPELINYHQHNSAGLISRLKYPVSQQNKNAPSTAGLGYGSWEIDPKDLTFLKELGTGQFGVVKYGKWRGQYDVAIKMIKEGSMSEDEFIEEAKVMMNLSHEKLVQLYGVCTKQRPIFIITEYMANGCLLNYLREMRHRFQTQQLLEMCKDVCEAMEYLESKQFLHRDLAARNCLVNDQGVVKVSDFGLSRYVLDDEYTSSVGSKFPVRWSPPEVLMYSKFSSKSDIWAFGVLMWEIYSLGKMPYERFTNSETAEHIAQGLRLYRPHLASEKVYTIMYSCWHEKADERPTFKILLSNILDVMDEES

Row | SMILES | outcome | AC50
1 | COCCO | inactive | 
2 | S=C([S-])NCCNC(=S)[S-].[Mn+2] |  | 45.5 µM (active)
